DRD3 antagonist: blocks the human D3 dopamine receptor; P35462; D3R cells, DiscoveRx beta-arrestin luminescence, antagonist mode; hits give low values; max response, negative = inhibition, %; actives 2.5% (n = 360,000); in the data active = max response below about -50%; inconclusive = no clear call, values can overlap the other calls; note: % is set by controls: 0 for no effect and ±100 for the full control effect
Target sequence (P35462 whole entry, looked up): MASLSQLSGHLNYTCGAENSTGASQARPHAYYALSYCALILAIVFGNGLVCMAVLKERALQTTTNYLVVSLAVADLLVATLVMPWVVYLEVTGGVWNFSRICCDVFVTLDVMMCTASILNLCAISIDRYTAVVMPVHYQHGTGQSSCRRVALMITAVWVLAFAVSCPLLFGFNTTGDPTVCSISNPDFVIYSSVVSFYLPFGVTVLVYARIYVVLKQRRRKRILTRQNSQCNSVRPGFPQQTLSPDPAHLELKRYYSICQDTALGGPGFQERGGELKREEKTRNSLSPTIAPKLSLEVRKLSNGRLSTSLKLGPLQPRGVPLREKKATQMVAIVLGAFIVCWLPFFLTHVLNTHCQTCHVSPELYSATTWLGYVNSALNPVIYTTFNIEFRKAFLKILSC
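Cells plated overnight at 1500 cells/well, then exposed to library compounds with dopamine controls for 90 minutes at 37 degrees C. DiscoveRx reagent added for 30–60 minutes at room temperature; luminescence read, quantitative HTS format.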
SW480 rerep: inducers of DNA re-replication in SW480 colon cancer cells | actives 1.8% (n = 340,000) | Potency, µM (top dose mostly 46.1 µM), for inactives: top-dose re-replication activation, hits mostly activators | SW480 DNA re-replication, Hoechst DNA content imaging, 48 h; note: potency is the fitted concentration of half-maximal effect; % of control where 0% means no effect; nearly all actives have a fitted effect of over 55% in size
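250 cells/well; 23 nL cpd via pin tool; 48 hr, 37 C, 5% CO2; Hoechst 40 min; imager read of total nuclear intensity, ex 405/em 500-530 nm.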
D3 ag: activates the human D3 dopamine receptor; max activation, %; P35462; AID 652048; D3R DiscoveRx beta-arrestin cells, luminescence, 90 min; actives 0.58% (n = 410,000); in the data active = max activation above about 30%; note: 0% is about no effect
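Cells at 1500/well, incubated overnight, then treated with pinned compounds (dopamine as control) for 90 min at 37 degrees C. DiscoveRx reagent added for 30 - 60 minutes at room temperature; luminescence read.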
KB-3-1 cytotox: kills parental KB-3-1 adenocarcinoma cells. KB-3-1 viability, CellTiter-Glo ATP luminescence, 72 h. Potency, µM (doses to about 46.1 µM), most hits filed as cytotoxic. actives 1.4% (n = 400,000); note: potency is the fitted concentration of half-maximal effect; % is set by controls: 0 for no effect and ±100 for the full control effect; nearly all actives have a fitted effect of over 60% in size
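Multi-concentration cytotoxicity screen in KB-3-1 cells grown in DMEM lacking phenol red with 10% FBS. After 72 h at 37 °C with compound, ATP-dependent luminescence was recorded.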
MCF10A rereplic: induces DNA re-replication in MCF 10a normal breast cells. Potency, µM (titrated, usually from 46.1 µM), for inactives: top-dose activity, positive = re-replication, hits mostly activators. MCF 10A DNA re-replication, Hoechst nuclear intensity, 48 h. actives 2.9% (n = 350,000); note: potency is the fitted concentration of half-maximal effect; % of control where 0% means no effect; nearly all actives have a fitted effect of over 50% in size
KB-V1 MDR tox: kills drug-selected multidrug resistant KB-V1 cells. AID 1347076. KB-V1 MDR cells viability, CellTiter-Glo, 72 h. actives 3.4% (n = 400,000). Potency, µM (titrated, usually from 46.1 µM), most hits filed as cytotoxic; note: potency is the fitted concentration of half-maximal effect; % is set by controls: 0 for no effect and ±100 for the full control effect; nearly all actives have a fitted effect of over 60% in size
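KB-V1 cells (P-gp-expressing MDR subline of KB-3-1) in phenol-red-free DMEM with 10% FBS were exposed to library compounds over a concentration series for 72 h at 37 degrees C. Viability read by CellTiter-Glo luminescence; concentration-effect curves fitted after normalization.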
* hit, by the source's call; i = inactive; ? = inconclusive; / = not tested or not shown; [ ] = another dose, or the depositor's remark. Compounds with a hit are over-represented: about 8.9% of the library has one in this group of screens. Unless noted, calls come from the whole dose curve; as a rule, active = well fitted curve in the direction sought with a large enough effect; inconclusive = small, poorly fitted or top-dose-only effect, or another doubt; inactive = no such curve, though single readings can be large; an effect the other way counts as inactive or inconclusive.

SMILES | DRD3 antagonist | SW480 rerep | D3 ag | KB-3-1 cytotox | MCF10A rereplic | KB-V1 MDR tox
Cc1ccc(-n2ncc3c(=O)n(Cc4cccnc4)cnc32)cc1 | -1 | -10% | 1 | 18µM* | -1% | 12µM*
O=C(Nc1sc2c(c1C(=O)O)CCCCC2)c1ccccc1F | -13 | 7% | -10 | 12µM* | 13% | i
COc1cccc(-c2cc(C(=O)N3CC4(C)CC3CC(C)(C)C4)no2)c1 (centres undefined) | 23 | 0% | 2 | i | ? | 15µM*
CCCCOc1ccc(S(=O)(=O)NNC(=O)C2Cc3c(ccc4ccccc34)O2)cc1 (centres undefined) | 13 | ? | 2 | i | 21µM* | i
Nc1cc2c3c(cccc3c1)C(=O)N(CCN1CCCC1)C2=O | -22 | 15µM* | 3 | ? | ? | 23µM*
COc1ccc(NC(=O)CCC(=O)Nc2ccc3nc(N4CCOCC4)cc(C)c3c2)c(OC)c1 | -14 | -29% | -18 | i | 3% | i
COCCNC(=O)c1c(N)n(-c2ccccc2)c2nc3ccccc3nc12 | 25 | 21µM* | 1 | i | ? | i
CCCC[n+]1c(/C=C/c2ccc(N(C)C)cc2)sc2ccccc21 | / | / | / | 1.8µM* | / | i
O=C(Nc1ccccc1)Nc1cc(Cl)cc(Cl)c1 | -4 | 16% | -5 | ? | ? | ?
O=C(N/N=C/c1cn[nH]c1-c1ccc(Cl)cc1)c1ccc([N+](=O)[O-])cc1 | -8 | 18% | -9 | i | -11% | i
O=C(Cc1ccc(OCCC2CCCCC2)cc1)NO | / | / | / | i | / | i
CCC1=Nc2cc(C(=O)O)ccc2Sc2ccc(Cl)cc21 | 13 | -2% | -3 | i | 15% | i
COc1cc(C(=O)N2CCN(c3cc(Cl)ccc3Cl)CC2)cc(OC)c1OC | -4 | 1.2µM* | -5 | 0.33µM* | ? | ?
O=C(/C=C/c1ccc(F)cc1)Nc1cccc([S+](=O)([O-])Nc2ccccc2F)c1 | / | / | / | i | / | i
O=C(NC1CC1)c1cc2cc3ccccc3nc2s1 | -11 | -3% | -1 | i | 4% | i
O=C(Nc1ccccc1)c1nc[nH]c1C(=O)NCCNC(=O)c1[nH]cnc1C(=O)Nc1ccccc1 | 134 | 6% | 69* | i | ? | i
O=c1cc(-c2ccc(O)cc2)oc2ccc3ccccc3c12 | 37 | 20% | 9 | ? | 18µM* | ?
COc1ccccc1CNC(=O)C(=O)NCC(c1ccco1)S(=O)(=O)c1cccs1 (centres undefined) | / | / | 9 | i | / | i
COc1ccc(COCC(O)CN(Cc2ccco2)Cc2ccccc2O)cc1 (centres undefined) | -8 | 2% | -12 | i | 7% | 21µM*
COc1ccc(N(C(=O)c2ccco2)C(C(=O)NC2CCCCC2)c2cccs2)cc1OC (centres undefined) | -19 | 0% | 7 | i | -1% | i
CS(=O)(=O)c1ccc(Cl)c(NC(=O)CCl)c1 | 0 | ? | 0 | 6.5µM* | ? | 21µM*
CC(=O)Nc1ccc(Nc2cc(C)nc3c(-c4ccccc4)cnn23)cc1 | 2 | 10% | -8 | ? | ? | 16µM*
Cn1c(NCCO)nc2c1c(=O)n(Cc1cccc(F)c1)c(=O)n2C | / | / | 0 | i | / | i
Cc1ccc(-c2csc(=Nc3cccnc3)n2CCCN2CCCC2=O)cc1C | -11 | 10% | -6 | ? | 25% | ?
O=C(O)C#CC(=O)O | / | / | / | i | / | i
SMILES | DRD3 antagonist | SW480 rerep | D3 ag | KB-3-1 cytotox | MCF10A rereplic | KB-V1 MDR tox
CCC(C)c1ccccc1OCCCCN1CCCC1 (centres undefined) | -72* | 0% | -27 | i | ? | i
O=C(c1cccn1-c1nnc(N2CCCC2)s1)N1CCN(c2ccccc2)CC1 | / | / | 9 | i | / | i
COc1ccc(C(=O)CN2C3=NCCCN3c3ccccc32)cc1OC | -11 | 0.26µM* | -6 | i | -1% | i
Clc1ccc(C2Nc3cccc4cccc(c34)N2)c(Cl)c1 | -1 | ? | 5 | ? | 1% | i
CCCOc1ccc(-c2cccc(NS(=O)(=O)c3cccs3)c2)nn1 | / | / | 5 | i | / | i
CSc1ccc(C2c3c(oc4ccc(F)cc4c3=O)C(=O)N2c2ccc(C)cn2)cc1 (centres undefined) | / | / | 7 | i | / | i
CC(=O)Nc1ccc(NC(=O)COC(=O)C2(c3ccc(Cl)cc3)CCCC2)cc1 | 10 | 2% | 2 | i | 3% | i
COc1ccc(-n2c(=O)c3ccc(C(=O)NCc4ccc(C)cc4)cc3n(Cc3cccc(Cl)c3)c2=O)cc1 | / | / | 2 | i | / | i
COC(=O)c1ccc(NC(=O)C(=O)NCC(c2cccnc2)N2CCc3ccccc32)cc1 (centres undefined) | / | / | 15 | i | / | i
COc1cc(OC)cc(-c2c(-c3cccs3)c3cc(-c4ccc(N(C)C)nc4)ccc3n2C)c1 | 0 | 12% | 47* | i | 9% | i
C=CCC[C@H](Cc1ccc(F)cc1)C(=O)O[C@H](CNC(=O)[C@@H](CC=C)CC(=O)N(CCO)Cc1ccccc1)c1ccccc1 | 8 | ? | 17 | i | 21µM* | i
Cc1ccc(-n2nc3cc(C)c(NC(=S)NC(=O)/C=C/c4ccco4)cc3n2)cc1 | 0 | 3.7µM* | -1 | i | 5% | i
O=[N+]([O-])c1ccc(O)c(/C=N/NC(=S)Nc2ccc(Cl)cc2Cl)c1 | ? | ? | -2 | ? | 23% | i
COc1ccccc1OCC(=O)NCC1CCCCC1 | 14 | -2% | -7 | i | 4% | 21µM*
CC(C)Oc1ccc(CNC(=O)CCCn2c(=O)c3cccn3c3ccccc32)cc1 | / | / | -9 | / | / | /
CCCCn1c(SCC(=O)NCc2ccco2)nc2ccc(N3CCOCC3)cc2c1=O | 23 | 1% | 10 | i | ? | 2.1µM*
O=c1cc(-c2ccccc2)oc2ccc(Br)cc12 | -7 | -5% | 3 | i | ? | i
Cn1nnnc1Sc1ncnc2scc(-c3ccc(Cl)cc3)c12 | / | 15% | / | ? | 8% | ?
Cc1nc2cc(C)c(C)cc2s1 | -9 | 1% | -3 | i | -2% | i
CC(C)c1ccc(NC(=O)Nc2cnccn2)cc1 | ? | ? | 0 | 4.1µM* | 4.1µM* | ?
Cc1ccc(CNC(=O)C2CCCN(c3nc4ccccc4n4cccc34)C2)cc1 (centres undefined) | / | / | -15 | / | / | /
CC1=Nc2ccccc2/C1=C/c1c(N)n2c(S(=O)(=O)C(C)C)nsc2nc1=O | -13 | -9% | 4 | i | 3% | i
Cc1ccc(C(=O)Nc2sc3c(c2C(=O)O)CCCCC3)o1 | -19 | -3% | 1 | 16µM* | ? | ?
N#Cc1ccc(CSc2nc3c(c(=O)[nH]2)CCC3)cc1 | / | / | 9 | i | / | i
COc1ccccc1NC(=O)c1cc2ccccc2o/c1=N\O | -21 | 1% | -4 | i | 8% | 2.6µM*
COc1ccc(C(C)=O)cc1CSc1nnc(-c2ccc(Cl)cc2)n1-c1ccccc1 | -21 | 10%[9.22 µM] | 1 | ? | ? | 15µM*
CC1CN(CCCOc2ccccc2[N+](=O)[O-])CC(C)O1 (centres undefined) | -59* | -1% | -50 | i | 18% | i

From PubChem
